Test [1] concerns HB3. Briefly: qHTS profiling for inhibitors of Plasmodium falciparum proliferation (AID 504749). As to conditions: P. falciparum in erythrocytes, SYBR Green DNA, 72 h; series mostly up to 28.7 µM. The procedure, abridged:
(§1)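 Each compound contacts P. falciparum-infected red blood cells for 72 h at 37 C; lysis buffer (Tris, EDTA, saponin, Triton X, SYBR Green I) is added and fluorescence measured next morning; values normalized to controls.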
On the technique in general: qHTS replaces the single test concentration by a dilution series.

In test [2] the test system is ICS. The description is as above. As to conditions: P. falciparum in erythrocytes, SYBR Green DNA, 72 h; series mostly up to 28.7 µM. The method, boiled down: as §1
In test [3] the test system is JCK. The description is as above. The following applies: P. falciparum in erythrocytes, SYBR Green DNA, 72 h; series mostly up to 28.7 µM. The method, boiled down: as §1
The test system of test [4] is N140. Described as above. As to conditions: P. falciparum in erythrocytes, SYBR Green DNA, 72 h; series mostly up to 28.7 µM. The method, boiled down: as §1
Test [5] relates to P93_24. The description is as above. The following applies: P. falciparum in erythrocytes, SYBR Green DNA, 72 h; series mostly up to 28.7 µM. The procedure, abridged:
as §1

In test [6] the test system is P94_40. Described as above. As to conditions: P. falciparum in erythrocytes, SYBR Green DNA, 72 h; series mostly up to 28.7 µM. The procedure, abridged:
as §1

For test [7], the system named is PAD. Described as above. The following applies: P. falciparum in erythrocytes, SYBR Green DNA, 72 h; series mostly up to 28.7 µM. The procedure, abridged:
as §1

The subject of test [8] is PC15. Described as above. As to conditions: P. falciparum in erythrocytes, SYBR Green DNA, 72 h; series mostly up to 28.7 µM. The procedure, abridged: as §1
Test [9] deals with PC26. The description is as above. The following applies: P. falciparum in erythrocytes, SYBR Green DNA, 72 h; series mostly up to 28.7 µM. The method, boiled down:
as §1

Test [10] deals with PC49. The description is as above. As to conditions: P. falciparum in erythrocytes, SYBR Green DNA, 72 h; series mostly up to 28.7 µM. The procedure, abridged: as §1
For test [11], the system named is SC27B. The test is described as above. As to conditions: P. falciparum in erythrocytes, SYBR Green DNA, 72 h; series mostly up to 28.7 µM. The method, boiled down: as §1
Test [12] relates to TAB109. The test is described as above. The following applies: P. falciparum in erythrocytes, SYBR Green DNA, 72 h; series mostly up to 28.7 µM. The procedure, abridged: as §1
Test [13] has as its system TAB113. Described as above. The following applies: P. falciparum in erythrocytes, SYBR Green DNA, 72 h; series mostly up to 28.7 µM. The procedure, abridged:
as §1

Test [14] has as its system TAB165. The test is described as above. The following applies: P. falciparum in erythrocytes, SYBR Green DNA, 72 h; series mostly up to 28.7 µM. The procedure, abridged:
as §1

For test [15], the system named is W2. Described as above. As to conditions: P. falciparum in erythrocytes, SYBR Green DNA, 72 h; series mostly up to 28.7 µM. The procedure, abridged:
as §1

Test [16] deals with CRL-7250. Kind of test: Cytotoxic Profiling of Annotated Libraries Using Quantitative High-Throughput Screening (AID 1296008). For max response: % is set by controls: 0 for no effect and ±100 for the full control effect. The following applies: Five cell lines viability, CellTiter-Glo ATP luminescence, 48-72 h; max response: stronger effect = lower value. The method, boiled down: (§2)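 Cells exposed to compounds for 48 or 72 hr at 37 degrees Celsius. Viability read as ATP-coupled luminescence with CellTiter-Glo after 10 min at room temperature.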
In general terms: In ATP-based viability assays light output follows the ATP content of the culture.

Test [17] has as its system HEK293. Described as above. The following applies: Five cell lines viability, CellTiter-Glo ATP luminescence, 48-72 h; max response: stronger effect = lower value. The method, boiled down: as §2
Test [18] relates to HaCat. The description is as above. The following applies: Five cell lines viability, CellTiter-Glo ATP luminescence, 48-72 h; max response: stronger effect = lower value. The method, boiled down:
as §2

Test [19] has as its system KB-3-1. The description is as above. The following applies: Five cell lines viability, CellTiter-Glo ATP luminescence, 48-72 h; max response: stronger effect = lower value. The procedure, abridged: as §2
Test [20] relates to NIH3T3. The test is described as above. The following applies: Five cell lines viability, CellTiter-Glo ATP luminescence, 48-72 h; max response: stronger effect = lower value. The procedure, abridged: as §2

Where “and” joins values, the source holds several entries; their conditions need not be identical. Equal entries are not always repeated. Inconclusive results are not listed. Some structures have more than one record in an assay (separate samples or runs), and their calls can disagree. A number with no mark means an inactive call. Calls of active or inactive are those of the source. Calls come from the whole dose curve; as a rule, active = well fitted inhibition curve with a large enough effect; inconclusive = small, poorly fitted or top-dose-only effect; inactive = flat fitted curve, though single readings scatter.
Note: nearly all actives have a fitted effect of over 60% in size.
Potency is the fitted concentration of half-maximal effect.

Turning to `Cn1cnc2c1c(=O)[nH]c(=O)n2C`, the Potency entry in test [1], in test [2], in test [3], in [4], in [5] and in [6] was “inactive” in each case. Besides, the Potency entry in [7], in [8], in [9], in test [10], in test [11] and in test [12] was “inactive” each time. Besides, the Potency entry in test [13], in test [14] and in [15] was “inactive” each time. Besides, the call in test [16] and in test [18] was inactive. The values for the Potency in [17], in test [19] and in test [20] were 9.35 µM (active), 20.9 µM (active) and 26.4 µM (active), respectively. The max response in [17] is 1.79%; in test [19], 6.57%; in test [20] it was 1.38%.

As for `CN1CCN(C2=Nc3cc(Cl)ccc3Nc3ccccc32)CC1`, the max response in test [16] is -7.49% and -17.9%; in test [18] it was 2.26%; in test [19], 6.37%. Further, the Potency in [17] was 13.3 µM (active). Moreover, in test [20], the compound was classed as inactive.

With `CC(CCc1ccc(O)cc1)NCCc1ccc(O)c(O)c1` (stereo not given), the Potency result in test [1], in [2], in [3], in test [4], in test [5] and in test [6] was “inactive” in each case. Moreover, the Potency entry in test [7], in test [9], in test [10], in [11], in test [12] and in test [13] was “inactive” in each case. In addition, in test [14], the Potency entry is “inactive”. Moreover, the Potency in test [16] was 23.7 µM (active). The max response in test [17] was -19%; in test [18] it was 0.349%; in [19], -2.1%; in test [20], -1.03% and 1.16%. Besides, the call in test [18] was inactive.

Regarding `COc1ccc(CCN(C)CCCC(C#N)(c2ccc(OC)c(OC)c2)C(C)C)cc1OC` (stereo not given), the Potency result in test [1], in test [3], in [4], in [7], in test [8] and in test [10] was “inactive” in each case. Moreover, the Potency result in test [11], in test [13] and in test [14] was “inactive” in each case. For the same compound, the max response in test [16] was -3.47% and -1.73%; in test [17], -14.8%; in test [18], -28.3%; in test [19], -13.1% and 17.7%; in test [20] it was -15.4% and 3.75%. The call in test [18] was inactive.

Turning to `Cc1cn([C@H]2C=C[C@@H](CO)O2)c(=O)[nH]c1=O`, the Potency result in [1], in test [2], in test [3], in test [4], in test [5] and in test [6] was “inactive” in each case. For the same compound, the Potency result in test [7], in test [8], in test [9], in [10], in [11] and in test [12] was “inactive” each time. In addition, the Potency result in test [13], in [14] and in [15] was “inactive” each time. Moreover, the max response in [16] was -12.9% and -2.54%; in test [17] it was -0.556% and 1.63%; in test [18], 4.4% and -10.3%; in test [20], 1.04% and -9.57%. Moreover, in test [19], the result was inactive.

Take `CN1C(C(=O)Nc2ccccn2)=C(O)c2ccccc2S1(=O)=O`: the Potency result in [1], in test [2], in [3], in test [4], in [5] and in [6] was “inactive” throughout. The Potency entry in test [7], in test [8], in [9], in test [10], in [11] and in [12] was “inactive” throughout. The Potency result in [13], in [14] and in test [15] was “inactive” in each case. Besides, the max response was -1.73% and 2.62% in test [16]; 3.98% in test [17]; 0.638% and -49.2% in test [18]; -1.54% and -11.4% in test [19]; 1.34% in test [20].

On to `Cn1c(=O)c2c(ncn2C)n(C)c1=O`, for which the Potency entry in test [1], in test [2], in test [3], in test [4], in [5] and in test [6] was “inactive” throughout. The Potency result in test [7], in test [8], in [9], in test [10], in [11] and in test [12] was “inactive” throughout. For the same compound, the Potency result in test [13], in test [14] and in [15] was “inactive” each time. The max response in [16] was 0.692% and -3.54%; in test [17] it was -13.2% and 0.976%; in [18], 1.8% and -12.8%; in [19], 3.75%; in test [20], -9.99% and -2.17%.

As to `CN1CCC(=C2c3ccccc3C=Cc3ccccc32)CC1`, the Potency entry in test [1], in [3], in [4], in [5], in [6] and in [7] was “inactive” in each case. In addition, the Potency result in [8], in [9], in test [10], in [11], in [12] and in test [13] was “inactive” each time. Moreover, the Potency result in [14] is “inactive”. Besides, the compound was called inactive in [16], in [18] and in test [20]. For the same compound, in test [17], the Potency was 10.6 µM (active). Moreover, the max response is -1.05% in [18]; 25.1% and -12.3% in test [19]; -0.507% in test [20].

For `O=C(CCCN1CCC(O)(c2ccc(Cl)cc2)CC1)c1ccc(F)cc1`, the max response in test [16] was -7.49% and -12%; in test [18], 2.18%; in test [19] it was 1.13%. The Potency in test [17] is 18.8 µM (active); in [20] it was 21.1 µM (active). Further, the call in test [18] and in test [20] was inactive.

In the case of `CC(C)NCC(O)COc1ccc(CCOCC2CC2)cc1` (stereo not given), the Potency in [2] is 5.01 µM (active); in [15] it was 15.1 µM (active). Besides, the Potency entry in [3], in [10] and in [11] was “inactive” each time. Also, the max response in [16] was -5.76%; in test [17] it was -0.0868% and -3.99%; in test [18], 2.43%; in test [19], 1.84%; in test [20], 2.13% and -7.76%. The call in [18] was inactive.

In the case of `O=c1c(-c2ccc(O)cc2)coc2cc(O)cc(O)c12`, the Potency result in test [1], in test [2], in test [3], in test [4], in [5] and in test [6] was “inactive” throughout. In addition, the Potency result in test [7], in test [8], in [10], in test [11], in test [12] and in [13] was “inactive” each time. Moreover, in test [14], the Potency entry is “inactive”. Further, the max response is 4.48% in [16]; -3.7% in test [17]; 0.82% in [18]; 32.1% in test [19]; -9.8% and -21.1% in test [20]. Further, the result in test [18] and in [19] was inactive.

For the origin of these results see PubChem BioAssay (NCATS).
